VACV mCherry inh: vaccinia inhibition (mCherry reporter). Vaccinia virus mCherry reporter infection, fluorescence. Potency, µM (doses to about 36.5 µM), actives largely listed as inhibitors. hit rate 0.63% among 310,000. AID 720579; calls by dose curve; tested in A549 cells; further: nearly all actives have a fitted effect of over 35% in size
HCMV inh: blocks human cytomegalovirus replication | HFF cells, HCMV-luciferase reporter, 72 h; stronger effect = lower value | activity change, negative = inhibition, % at 57.5 µM | hit rate 4.5% among 410,000 | AID 1259415; in the data active means activity change below about -60%; inconclusive means no clear call, values can overlap the other calls; inactive means above about -39%
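After 16 h attachment at 37C, HFF cells received test compound and HCMV-luciferase (1 PFU/cell); reporter luminescence read 72 h later, data normalized against buffer-only and known inhibitor Salinomycin.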
MARV entry inh: Marburg virus entry inhibition; Marburg virus pseudotyped entry inhibition, cell reporter; Potency, µM (highest dose often 37.8 µM), most hits filed as inhibitors; hit rate 1.8% among 300,000; AID 540276; calls by dose curve; tested in HEK293 cells
LASV entry inh: inhibitors of Lassa virus binding or cell entry; Lassa virus pseudotype entry inhibition, cell reporter; Potency, µM (series often up to 37.9 µM), hits mostly inhibitors; hit rate 1.2% among 300,000; calls by dose curve; tested in HEK293 cells; further: nearly all actives have a fitted effect of over 50% in size
VACV Venus inh: vaccinia inhibition (Venus reporter). Vaccinia virus Venus reporter expression, fluorescence. AID 720580. hit rate 0.46% among 330,000. Potency, µM (top dose mostly 36.5 µM), hits mostly inhibitors; calls by dose curve; tested in A549 cells; further: nearly all actives have a fitted effect of over 30% in size
HCV inh: HCV inhibition | hit rate 3.4% among 340,000 | Potency, µM (titrated, usually from 41.8 µM), actives largely listed as inhibitors | Huh7.5.1 HCVcc-Cre infection, luciferase reporter, 44 h; active means well fitted inhibition curve with a large enough effect; inconclusive means small, poorly fitted or top-dose-only effect, or another doubt; inactive means no such curve, though single readings can be large or run the other way
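Infectious HCVcc-Cre (~0.5 moi) was added to cells just after compound, with cells seeded 4 h earlier at 1,000 per well. Luciferase activity after 44 h culture reported infection; substrate was incubated 15 min at room temperature before reading.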
Each line names hits and unclear results; the compound was inactive in the other large screens. A selection: hits, their analogues and other compounds. The true share with any hit is near 7.8%.

O=C(NC(=S)N(CCCCO)C1CCCCC1)c1sc2ccccc2c1Cl	HCMV inh inconclusive, MARV entry inh 13µM, LASV entry inh inconclusive, VACV Venus inh inconclusive
CC(C)C(CCNC1CCN(C)CC1)c1ccc(Cl)cc1 (stereo not given)	HCMV inh -99, HCV inh 1.4µM (no result: VACV mCherry inh, MARV entry inh, LASV entry inh, VACV Venus inh)
Cc1nc(C#N)nc(Oc2ccccc2)c1Cl	none (no result: HCMV inh, MARV entry inh, LASV entry inh, HCV inh)
Cc1nnc(SCC(=O)N2c3ccccc3C(C)(c3ccccc3)CC2(C)C)s1 (stereo not given)	VACV mCherry inh inconclusive, HCMV inh -62, MARV entry inh inconclusive, LASV entry inh inconclusive, VACV Venus inh inconclusive, HCV inh inconclusive
O=C1N=C(N2CCN(c3ccccc3)CC2)S/C1=C\c1cn[nH]c1-c1ccccc1	MARV entry inh inconclusive
O=C(Cc1ccc(OCc2ccccn2)cc1)NO	none (no result: HCMV inh, MARV entry inh, LASV entry inh, HCV inh)
Cn1cc(SCC(=O)N2CCN(c3ccccc3)CC2)c2ccccc21	HCMV inh -84, HCV inh inconclusive (no result: MARV entry inh, LASV entry inh)
CCc1ccc(/C=C2\SC(=S)N(CCCC(=O)N3CCCC3)C2=O)cc1	VACV mCherry inh inconclusive, HCMV inh -99, VACV Venus inh inconclusive (no result: MARV entry inh, LASV entry inh, HCV inh)
CCOC(=O)N(O)c1ccc(C=Cc2ccccc2)cc1	VACV mCherry inh inconclusive, HCMV inh -62, MARV entry inh 1.3µM, LASV entry inh 0.63µM, VACV Venus inh inconclusive, HCV inh 4µM
CCCCNC(=O)c1nc2cc(C)c(C)cc2nc1-c1ccccc1	none (no result: VACV mCherry inh, MARV entry inh, LASV entry inh, VACV Venus inh, HCV inh)
CCC(C)n1c(O)c(/C=N/Nc2ccccc2)c(=O)[nH]c1=S (stereo not given)	VACV mCherry inh inconclusive, HCMV inh -79.9, LASV entry inh inconclusive
Cc1cc2nn(-c3ccc(F)cc3)nc2cc1N	VACV mCherry inh inconclusive, MARV entry inh 5µM, LASV entry inh inconclusive
C=C(C)CNC(=S)N/N=C/c1ccco1	VACV mCherry inh inconclusive, HCMV inh -61.2, MARV entry inh inconclusive
CC1=C(C(=O)N(C(C)C)C(C)C)CC(CC(=O)NC(c2ccccc2)c2ccccc2)C(=O)N1Cc1ccc(C(C)(C)C)cc1 (stereo not given)	none (no result: MARV entry inh, LASV entry inh, HCV inh)
O=C(Nc1ccc2cn[nH]c2c1)c1c(Cl)cccc1Cl	HCMV inh -94
CCOc1ccccc1N(C(=O)c1ccco1)C(C(=O)NC1CCCC1)c1cccs1 (stereo not given)	HCMV inh -63, MARV entry inh inconclusive
CCc1ccc(Nc2cc(C)nc3nc(Cc4ccc(Cl)cc4)nn23)cc1	VACV mCherry inh inconclusive, HCMV inh -92, MARV entry inh inconclusive, LASV entry inh inconclusive, VACV Venus inh inconclusive (no result: HCV inh)
COc1ccc(-c2cn3c(n2)sc2cc(C(=O)NCCC4=CCCCC4)ccc23)cc1	none (no result: HCMV inh, MARV entry inh, HCV inh)
c1ccc(C2=Nn3c(nnc3-c3cc(-c4ccccc4)n[nH]3)SC2)cc1	MARV entry inh inconclusive, LASV entry inh 15.8µM, VACV Venus inh inconclusive, HCV inh inconclusive (no result: VACV mCherry inh)
COc1ccccc1CNc1ncnc2sccc12	HCMV inh -76, MARV entry inh 6.3µM, LASV entry inh inconclusive, HCV inh inconclusive
C1CCC2(CC1)C1=C(CCCC1)Nc1nnnn12	HCMV inh -93 (no result: VACV mCherry inh, VACV Venus inh)
O=C(c1ccncc1)N1CCN(S(=O)(=O)c2ccc3ccccc3c2)CC1	HCV inh inconclusive (no result: VACV mCherry inh, MARV entry inh, LASV entry inh, VACV Venus inh)
O=C(Nc1ccncc1)Nc1cccc(Cl)c1Cl	HCMV inh -61, HCV inh 6.3µM (no result: VACV mCherry inh, MARV entry inh, LASV entry inh, VACV Venus inh)
CCC(=O)N1[C@H](C(=O)NC2CCCC2)[C@@H](CO)[C@@H]2Cn3c(cccc3=O)[C@@H]21	none (no result: VACV mCherry inh, MARV entry inh, LASV entry inh, VACV Venus inh, HCV inh)
O=C(O)c1c(-c2ccccc2)oc2ccc(OCc3ccc(Cl)c(Cl)c3)cc12	LASV entry inh inconclusive (no result: MARV entry inh, HCV inh)
COc1ccc(-c2c(-c3ccccc3)c(C(=O)C(=O)NCCCN(C)C)n3ccc4cc(OC)c(OC)cc4c23)cc1OC	HCMV inh -96, MARV entry inh inconclusive, HCV inh inconclusive
COc1ccccc1NS(=O)(=O)c1cc(NC(=O)C(C)C)ccc1N1CCCCC1	MARV entry inh 0.794µM, LASV entry inh inconclusive, HCV inh inconclusive
CCc1nc2nc(C)cc(Nc3cccc(C(F)(F)F)c3)n2n1	VACV Venus inh 10µM, HCV inh inconclusive (no result: VACV mCherry inh)
COC(=O)c1cc(=O)n(Cc2ccc(F)cc2)c(=Nc2ccccc2)s1	HCV inh inconclusive (no result: VACV mCherry inh, MARV entry inh, LASV entry inh, VACV Venus inh)
CCC(C)NC(=O)c1sc2nc(C)c(C(=O)Nc3ccc(C)cc3C)c(-c3ccccc3Cl)c2c1N (stereo not given)	MARV entry inh inconclusive (no result: HCV inh)
Nc1cccc2c1C(=O)N(CCOc1ccccc1F)C2=O	MARV entry inh inconclusive, LASV entry inh 2.8µM
CCC(C)n1c(O)c(C=NCCc2ccccc2)c(=O)[nH]c1=S (stereo not given)	none (no result: VACV mCherry inh, MARV entry inh, LASV entry inh, VACV Venus inh)
CCCCC(=O)N1c2ccccc2C(C)(c2ccccc2)CC1(C)C (stereo not given)	LASV entry inh inconclusive (no result: HCV inh)
COCCN(Cc1ccc(C)c(Br)c1)S(=O)(=O)c1ccc2[nH]c(=O)ccc2c1	LASV entry inh inconclusive (no result: MARV entry inh, HCV inh)
Cc1ccc(S(=O)(=O)N2CCN(C(=O)Cc3ccccc3)CC2)cc1C	none (no result: VACV mCherry inh, MARV entry inh, LASV entry inh, VACV Venus inh)
O=C(/C=C/c1ccc([N+](=O)[O-])cc1)c1cccs1	HCMV inh -76 (no result: MARV entry inh, LASV entry inh)
Cc1ccc(NC(=O)/C=C/c2ccco2)cc1F	VACV mCherry inh inconclusive, LASV entry inh inconclusive (no result: MARV entry inh, HCV inh)
COc1ccccc1NS(=O)(=O)c1cc(NC(=O)c2cccs2)ccc1N1CCCCC1	MARV entry inh 5.8µM, LASV entry inh inconclusive
Cc1c(C)n(C)c2ccc(C(=O)NCCc3ccc(Cl)cc3)cc12	none (no result: MARV entry inh, HCV inh)
CN(C)c1ccc(CNc2ncc(Br)cc2Br)cc1	none
Cc1ccc2[nH]c3c(Cl)ncnc3c2c1	none
CCOC(=O)C(CC)(CC)C(=O)/C=C/c1cccc(Br)c1	VACV mCherry inh inconclusive, HCMV inh -75, MARV entry inh inconclusive, LASV entry inh inconclusive, HCV inh inconclusive
O=S(=O)(c1ccccc1)N1CCC(O)(CSc2ccc(Cl)cc2)CC1	MARV entry inh inconclusive, LASV entry inh inconclusive, HCV inh 3.5µM
O=c1/c(=C/c2ccc(O)cc2)sc2n1CCCN=2	LASV entry inh inconclusive (no result: VACV mCherry inh)
O=C(NC1CCCCC1)C(c1cccs1)N(C(=O)c1ccco1)c1ccc2c(c1)OCCO2 (stereo not given)	HCMV inh -61, MARV entry inh inconclusive, LASV entry inh inconclusive, HCV inh inconclusive
